In PubChem BioAssay (EPA / NIEHS):
Calls of active or inactive are those of the source. Rule for the calls: active = hit-call score of the fitted dose curve at least 0.9, where 1 is the maximum; inactive = score below 0.9.

The compounds below were run on X-box binding protein 1 (XBP1), XBP1 (gene 7494) (assay: LTEA_HepaRG_XBP1: Life Technologies and Expression Analysis (LTEA) Assay for X-box binding protein 1 (XBP1) using HepaRG (AID 2283540)). Settings: mRNA level, 48 h; actives raise or lower the signal.
Procedure: LTEA_HepaRG is a cell based, multiplexed-readout assay that uses HepaRG, a human liver cell line, with measurements taken at 48 hours after chemical dosing on a 96-well plate.LTEA_HepaRG_XBP1 is one of 102 assay component(s) measured in the LTEA HepaRG cell culture assay. It is a marker of Diseases associated with XBP1 including Major Affective Disorder 7 and Bipolar Disorder.Data from the assay component LTEA_HepaRG_XBP1 was analyzed into 1 endpoint. This assay endpoint, LTEA_HepaRG_XBP1, was analyzed with bidirectional fitting relative to DMSO as the negative control and baseline of activity. Using a type of inducible reporter, measures of mRNA induction for gain or loss-of-signal activity can be used to understand regulation of transcription factor activity. To generalize the intended target to other relatable targets, this assay endpoint is annotated to the dna binding intended target family, where the subfamily is basic leucine zipper.
A total of 1060 chemcials from the ToxCast library were tested in eight-point concentration-response experiments. Cell culture and cytotoxicity assays were conducted at Thermo Fisher Scientific's Custom Services facility (Madison, WI). A single lot of human HepaRG cells (Thermo Fisher Scientific, Frederick, MD) was used for the cell culture experiments. 96-well format collagen type I coated plates of human HepaRG cells were prepared using established methods. Briefly, cryopreserved HepaRG cells were thawed, plated at a density of approximately 100,000 cells/well in HepaRG Thaw, Plate, and General Purpose media (HPRG770, Thermo Fisher Scientific), and incubated for 48 hours. 0.5% DMSO was selected as vehicle control to balance the requisite need of DMSO in HepaRG cultures to maintain differentiation (for example, baseline metabolism, proportions of hepatocytes vs. cholangiocytes), while enabling further hepatic receptor pathway activation (for example, PXR and CAR) in response to chemical exposure. 48 hours after plating, the culture medium was replaced with HepaRG Serum-Free Incudtion Media. Cells were exposed to each test chemical in duplicate and maintained in CO2 incubators for another 48 hours. Chemical plates were thawed to room temperature and 200x concentrations of treatment groups were prepared. 8-point conentration-reponse curves were made with the highest exposure at 100 uM, followed by half-log dilutions, all in 0.5% DMSO. Each test plate contained variouse controls, induction positive controls (1mM phenobarbital), cytotoxicity positive controls ([…] aflatoxin B1), vehicle controls (0.5% DMSO), and total lysis controls (0.5% DMSO). Cell morphology images were taken using an Essen IncuCyte FLR automated microscope, with six 96-well plates imaged in about 24 minutes. Images were captured and exported and JPEG files. Spent culture media was transfered to black-well plates for the LDH assay, and remaining media was sorted at -80 C for later use. Cells were treated with RLT buffer and frozen until shipped for gene expression analysis. Total RNA was isolated from the cell suspension in 75 uL of Buffer RLT (Qiagen, Germantown, MD 20874) by Quintiles/Expression Analysis (Durham, NC) using a custom isolation procedure. Total RNA from each plate well was transferred to a preamplification plate. Fluidigm's 96.96 Dynamic ArrayTM (Fluidigm, Amsterdam, the Netherlands) technology was used for gene expression analyses by quantitative reverse transcription polymerase chain reaction (qRT-PCR, performed by Quintiles/Expression Analysis, Durham, NC)89. Standard TaqManTM Assays (Applied Biosystems/ThermoFisher Scientific, Foster City, CA) were used to assess the expression of 93 genes selected based on their selectivity and sensitivity to important hepatic receptors known to be modulated by environmental chemicals; importance in human hepatocyte functionality; and hepatotoxicity. […]
CC(C)N1C(=O)c2ccccc2NS1(=O)=O was tested, and the outcome was “inactive”.
For CNC(=O)Oc1cccc2ccccc12, the outcome was “inactive”.
With O=C(Nc1ccccc1-c1ccc(Cl)cc1)c1cccnc1Cl the outcome was “inactive”.
In the case of CCOP(=O)(OCC)Oc1nc(Cl)c(Cl)cc1Cl, the AC50 is reported as 83.1 µM (active).
For CC(C)N1C(=O)N(c2ccccc2)CSC1=NC(C)(C)C, the outcome was “inactive”.
O=P(O)(O)CCCl was tested, and the outcome was “inactive”.
In the case of CCCCC(C#N)(Cn1cncn1)c1ccc(Cl)cc1 (stereo not given), the outcome is reported as “inactive”.
For CCOP(=S)(OCC)Oc1nc(Cl)n(C(C)C)n1, the outcome was “inactive”.
In the case of COCC(C)N(C(=O)CCl)c1c(C)csc1C (stereo not given), the outcome is reported as “inactive”.
For Nc1c(Cl)c(F)nc(OCC(=O)O)c1Cl, the outcome was “inactive”.
For CCOc1nc(F)cc2nc(S(=O)(=O)Nc3c(Cl)cccc3Cl)nn12, the outcome was “inactive”.
In the case of Cc1cc(C)nc(Nc2ccccc2)n1, the outcome is reported as “inactive”.
With O=C1C2CC=CCC2C(=O)N1SC(Cl)(Cl)Cl (stereo not given) the outcome was “inactive”.
For CCCCC(O)(Cn1cncn1)c1ccc(Cl)cc1Cl (stereo not given), the outcome was “inactive”.
With N#Cc1c[nH]cc1-c1cccc2c1OC(F)(F)O2 the outcome was “inactive”.
With CC1(C)CON(Cc2ccccc2Cl)C1=O the outcome was “inactive”.
For C=C(C)CN(CC)c1c([N+](=O)[O-])cc(C(F)(F)F)cc1[N+](=O)[O-], the outcome was “inactive”.
With CCNP(=S)(OC)O/C(C)=C/C(=O)OC(C)C (stereo not given) the outcome was “inactive”.
For CS(=O)(=O)c1ccc(C(=O)C2C(=O)CCCC2=O)c([N+](=O)[O-])c1, the outcome was “inactive”.
OC(c1ccc(Cl)cc1)(c1ccc(Cl)cc1)C(Cl)(Cl)Cl was tested, and the AC50 was 82.1 µM (active).
For O=C(O)c1c(Cl)ccc2cc(Cl)cnc12, the outcome was “inactive”.
CCC(C)n1c(=O)[nH]c(C)c(Br)c1=O (stereo not given) was tested, and the AC50 was 30.5 µM (active).
With Nc1cnn(-c2ccccc2)c(=O)c1Cl the outcome was “inactive”.
For CC1(C)CCC(=Cc2ccc(Cl)cc2)C1(O)Cn1cncn1 (stereo not given), the outcome was “inactive”.
In the case of CCN(CC)C(=O)C(C)Oc1cccc2ccccc12 (stereo not given), the AC50 is reported as 50 µM (active).
In the case of Clc1cccc(C(Cl)(Cl)Cl)n1, the outcome is reported as “inactive”.
For CC(C)(C)C(=O)C(Oc1ccc(Cl)cc1)n1cncn1 (stereo not given), the outcome was “inactive”.
COP(=S)(OC)Oc1ccc([N+](=O)[O-])c(C)c1 was tested, and the outcome was “inactive”.
In the case of CCOC(=O)C(C)OC(=O)c1cc(Oc2ccc(C(F)(F)F)cc2Cl)ccc1[N+](=O)[O-] (stereo not given), the outcome is reported as “inactive”.
In the case of CCOc1cc(C(C)(C)C)ccc1C1COC(c2c(F)cccc2F)=N1 (stereo not given), the outcome is reported as “inactive”.
In the case of COP(=O)(OC)O/C(C)=C/C(=O)N(C)C, the outcome is reported as “inactive”.
For CCN(CC)c1nc(C)cc(OP(=S)(OC)OC)n1, the outcome was “inactive”.
In the case of CN/C(=N\[N+](=O)[O-])NCc1cnc(Cl)s1, the outcome is reported as “inactive”.
For CCCC(=NOCC)C1=C(O)CC(CC(C)SCC)CC1=O (stereo not given), the outcome was “inactive”.
For Clc1nc(Cl)nc(Nc2ccccc2Cl)n1, the outcome was “inactive”.
For Cn1c(-c2ccccc2)cc(-c2ccccc2)[n+]1C, the outcome was “inactive”.
With CCNC(=O)NC(=O)C(C#N)=NOC the outcome was “inactive”.
For CC(C)=CC1C(C(=O)OCc2coc(Cc3ccccc3)c2)C1(C)C (stereo not given), the outcome was “inactive”.
With CS(=O)(=O)c1cc(C(F)(F)F)ccc1C(=O)c1cnoc1C1CC1 the outcome was “inactive”.
For COC(=O)N(C(=O)N1CO[C@@]2(C(=O)OC)Cc3cc(Cl)ccc3C2=N1)c1ccc(OC(F)(F)F)cc1, the outcome was “inactive”.
